About 410 targets per protein were measured; listed, in parts, are those with the strongest signals and a random draw of the rest.
Legend:
Assay in all cases: glycan array binding signal (z-score within array); higher = stronger binding
Settings in all cases: glycan notation: IUPAC condensed, linker removed
[1] = biological target: Fuc(a1-2)Gal(b1-3)GalNAc(b1-4)[Neu5Ac(a2-3)]Gal(b1-4)Glc
Summary of the method: (§1)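 The Consortium for Functional Glycomics database supplied 3228 glycan arrays, of which those lacking an available protein sequence were dropped. The binding signal, a within-array Z-score, was averaged across arrays of the same protein sequence and across linkers. Negative scores can be read as non-binding.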

Fuc(a1-2)Gal(b1-4)Glc = biological target: Fuc(a1-2)Gal(b1-4)Glc
Summary of the method: as §1

Fuc(a1-2)Gal(b1-4)Glc6S = biological target: Fuc(a1-2)Gal(b1-4)Glc6S
Summary of the method: as §1

Fuc(a1-2)Gal(b1-4)GlcNAc = biological target: Fuc(a1-2)Gal(b1-4)GlcNAc
Summary of the method: as §1

[2] = biological target: Fuc(a1-2)Gal(b1-4)GlcNAc6S
Summary of the method: as §1

Fuc(a1-2)Gal6S(b1-4)Glc = biological target: Fuc(a1-2)Gal6S(b1-4)Glc
Summary of the method: as §1

[3] = biological target: Fuc(a1-2)Gal6S(b1-4)Glc6S
Summary of the method: as §1

[4] = biological target: Fuc(a1-2)[Gal(a1-4)]Gal(b1-4)GlcNAc
Summary of the method: as §1

[5] = biological target: Fuc(a1-2)[GalNAc(a1-3)]Gal(b1-4)GlcNAc
Summary of the method: as §1

[6] = biological target: Fuc(a1-2)[GalNAc(a1-4)]Gal(b1-4)GlcNAc
Summary of the method: as §1

Gal(a1-3)Gal(b1-3)GlcNAc = biological target: Gal(a1-3)Gal(b1-3)GlcNAc
Summary of the method: as §1

Gal(a1-3)Gal(b1-4)Glc = biological target: Gal(a1-3)Gal(b1-4)Glc
Summary of the method: as §1

Gal(a1-3)Gal(b1-4)GlcNAc = biological target: Gal(a1-3)Gal(b1-4)GlcNAc
Summary of the method: as §1

[7] = biological target: Gal(a1-4)Gal(b1-3)GlcNAc(b1-2)Man(a1-3)[Gal(a1-4)Gal(b1-3)GlcNAc(b1-2)Man(a1-6)]Man(b1-4)GlcNAc(b1-4)GlcNAc
Summary of the method: as §1

Gal(a1-4)Gal(b1-4)GlcNAc = biological target: Gal(a1-4)Gal(b1-4)GlcNAc
Summary of the method: as §1

Gal(a1-4)GlcNAc = biological target: Gal(a1-4)GlcNAc
Summary of the method: as §1

[8] = biological target: Gal(b1-4)GlcNAc(b1-2)[Gal(b1-4)GlcNAc(b1-4)]Man(a1-3)[Gal(b1-4)GlcNAc(b1-2)[Gal(b1-4)GlcNAc(b1-6)]Man(a1-6)]Man(b1-4)GlcNAc(b1-4)GlcNAc
Summary of the method: as §1

Gal3S6S(b1-4)GlcNAc6S = biological target: Gal3S6S(b1-4)GlcNAc6S
Summary of the method: as §1

Gal6S(b1-4)GlcNAc = biological target: Gal6S(b1-4)GlcNAc
Summary of the method: as §1

[9] = biological target: GalNAc(a1-3)Fuc(a1-2)Gal(b1-4)GlcNAc(b1-3)[GalNAc(a1-3)Fuc(a1-2)Gal(b1-4)GlcNAc(b1-6)]GalNAc
Summary of the method: as §1

GalNAc(b1-3)Gal = biological target: GalNAc(b1-3)Gal
Summary of the method: as §1

[10] = biological target: Glc(a1-6)Glc(a1-6)Glc(a1-6)Glc
Summary of the method: as §1

Glc(b1-4)Glc = biological target: Glc(b1-4)Glc
Summary of the method: as §1

Glc(b1-6)Glc = biological target: Glc(b1-6)Glc
Summary of the method: as §1

[11] = biological target: GlcNAc(a1-4)Gal(b1-4)GalNAc
Summary of the method: as §1

[12] = biological target: GlcNAc(a1-6)Gal(b1-4)GlcNAc
Summary of the method: as §1

[13] = biological target: GlcNAc(b1-2)[GlcNAc(b1-6)]Man(a1-6)[GlcNAc(b1-2)Man(a1-3)]Man(b1-4)GlcNAc(b1-4)GlcNAc
Summary of the method: as §1

Kdn(a2-3)Gal(b1-4)GlcNAc = biological target: Kdn(a2-3)Gal(b1-4)GlcNAc
Summary of the method: as §1

[14] = biological target: Neu5Ac(a2-3)Gal(b1-3)GalNAc
Summary of the method: as §1

[15] = biological target: Neu5Ac(a2-3)Gal(b1-3)GlcNAc(b1-3)Gal(b1-4)GlcNAc
Summary of the method: as §1

[16] = biological target: Neu5Ac(a2-3)Gal(b1-3)[Fuc(a1-4)]GlcNAc
Summary of the method: as §1

[17] = biological target: Neu5Ac(a2-3)Gal(b1-3)[Fuc(a1-4)]GlcNAc(b1-3)Gal(b1-4)[Fuc(a1-3)]GlcNAc
Summary of the method: as §1

[18] = biological target: Neu5Ac(a2-3)Gal(b1-3)[Neu5Ac(a2-6)]GalNAc
Summary of the method: as §1

[19] = biological target: Neu5Ac(a2-3)Gal(b1-4)GlcNAc(b1-3)Gal(b1-3)GlcNAc
Summary of the method: as §1

[20] = biological target: Neu5Ac(a2-3)Gal(b1-4)GlcNAc(b1-6)[Gal(b1-3)]GalNAc
Summary of the method: as §1

[21] = biological target: Neu5Ac(a2-3)Gal(b1-4)GlcNAc(b1-6)[Neu5Ac(a2-3)Gal(b1-3)]GalNAc
Summary of the method: as §1

Neu5Ac(a2-3)GalNAc = biological target: Neu5Ac(a2-3)GalNAc
Summary of the method: as §1

B1: UEA-I (Ulex europaeus), P22972 (protein)
chain: SDDLSFKFKNFSQNGKDLSFQGDASVIETGVLQLNKVGNNLPDETGGIARYIAPIHIWNCNTGEVASFITSFSFFMETSANPKAATDGLTFFLAPPDSPLRRAGGYFGLFEDTKDNDSSYQTVAVEFDTIGSPVNFDDPGFPHIGIDVNRVKSINAERWNKRYGLNNVANVEIIYEASSKTLTASLTYPSDQTSISVTSIVDLKEILPEWVSVGFSGGTYIGRQATHEVLNWYFTSNLIN
- glycan array binding signal (z-score) [1]: -0.19
- glycan array binding signal (z-score) (Fuc(a1-2)Gal(b1-4)Glc): 5.21
- glycan array binding signal (z-score) (Fuc(a1-2)Gal(b1-4)Glc6S): 8.13
- glycan array binding signal (z-score) (Fuc(a1-2)Gal(b1-4)GlcNAc): 6.42
- glycan array binding signal (z-score) [2]: 6.86
- glycan array binding signal (z-score) (Fuc(a1-2)Gal6S(b1-4)Glc): 4.06
- glycan array binding signal (z-score) [3]: 8.02
- glycan array binding signal (z-score) [4]: 5.33
- glycan array binding signal (z-score) [5]: -0.183
- glycan array binding signal (z-score) [6]: 4.61
- glycan array binding signal (z-score) (Gal(a1-3)Gal(b1-3)GlcNAc): -0.18
- glycan array binding signal (z-score) (Gal(a1-3)Gal(b1-4)Glc): -0.172
- glycan array binding signal (z-score) (Gal(a1-3)Gal(b1-4)GlcNAc): -0.186
- glycan array binding signal (z-score) [7]: -0.17
- glycan array binding signal (z-score) (Gal(a1-4)Gal(b1-4)GlcNAc): -0.176
- glycan array binding signal (z-score) (Gal(a1-4)GlcNAc): -0.174
- glycan array binding signal (z-score) [8]: -0.175
- glycan array binding signal (z-score) (Gal3S6S(b1-4)GlcNAc6S): -0.174
- glycan array binding signal (z-score) (Gal6S(b1-4)GlcNAc): -0.188
- glycan array binding signal (z-score) [9]: -0.158
- glycan array binding signal (z-score) (GalNAc(b1-3)Gal): -0.18
- glycan array binding signal (z-score) [10]: -0.177
- glycan array binding signal (z-score) (Glc(b1-4)Glc): -0.178
- glycan array binding signal (z-score) (Glc(b1-6)Glc): -0.185
- glycan array binding signal (z-score) [11]: -0.175
- glycan array binding signal (z-score) [12]: -0.176
- glycan array binding signal (z-score) [13]: -0.186
- glycan array binding signal (z-score) (Kdn(a2-3)Gal(b1-4)GlcNAc): -0.185
- glycan array binding signal (z-score) [14]: -0.18
- glycan array binding signal (z-score) [15]: -0.182
- glycan array binding signal (z-score) [16]: -0.181
- glycan array binding signal (z-score) [17]: -0.186
- glycan array binding signal (z-score) [18]: -0.17
- glycan array binding signal (z-score) [19]: -0.178
- glycan array binding signal (z-score) [20]: -0.183
- glycan array binding signal (z-score) [21]: -0.179
- glycan array binding signal (z-score) (Neu5Ac(a2-3)GalNAc): -0.177

Reference: the supplement of paper PMC8728848
